Measured values: the supplement of paper PMC7530171
Where a name gives a salt, the structure may show the parent alone. ± gives the standard deviation.

What follows are molecules tested on THP-1 (assay: THP-1 cell loss relative to DMSO control; higher = more host cell loss (toxicity); extreme values may be limits of the assay). Settings: 10 µM; 4 days; infection: M. tuberculosis H37Rv.
Experimental: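 OICR kinase inhibitor library screened in duplicate at 10 uM against M. tuberculosis-infected THP-1 macrophages, 4 days at 37 C. THP-1 cell loss (cytotoxicity or loss of adherence) was quantified from Hoechst-stained nuclei counts by high-content imaging and normalised to the 1% DMSO control; 100 = complete loss of host cells.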

For `Cn1cc(C2=C(c3ccc(Cl)cc3Cl)C(=O)NC2=O)c2ccccc21`, which THP-1 cell loss is on record?
Its THP-1 cell loss is 15.5 ± 22%.

With `O=C(CO)N1CCC(c2n[nH]c(-c3ccc(Cl)cc3)c2-c2ccncn2)CC1` as the molecule, how does the THP-1 cell loss read?
The THP-1 cell loss was 11.1 ± 0.43%.

Which THP-1 cell loss does the source give for `COc1cc(Nc2c(C#N)cnc3cc(OCCCN4CCN(C)CC4)c(OC)cc23)c(Cl)cc1Cl` [Bosutinib] here?
The THP-1 cell loss was 59.6 ± 15%.

`NC(=O)c1sc2c([N+](=O)[O-])cc(C(F)(F)F)cc2[n+]1[O-]` [Cyclapolin 9] was tested. Which THP-1 cell loss did it give?
Its THP-1 cell loss is 35.6 ± 12%.

`O=C1NC(=O)/C(=C/c2ccc3c(c2)OC(F)(F)O3)S1` was tested. Which THP-1 cell loss did it give?
The THP-1 cell loss was 7.44 ± 3.3%.

For `CCN(CC)CCCCNc1ncc2cc(-c3cc(OC)cc(OC)c3)c(NC(=O)NC(C)(C)C)nc2n1`, which THP-1 cell loss is on record?
Its THP-1 cell loss is 8.25 ± 12%.

With `Cc1cc(C=C2C(=O)C=CC2=O)cc(C)c1O` as the molecule, how does the THP-1 cell loss read?
Its THP-1 cell loss is 1.15 ± 1.6%.

Which THP-1 cell loss does the source give for `Cc1ccc(NC(=O)c2cccc(N(C)C)c2)cc1NC(=O)c1ccc(O)cc1` here?
Its THP-1 cell loss is 3.71 ± 3.8%.

With `CC(C)CCN1c2nc(Nc3cc(F)c(O)c(F)c3)ncc2N(C)C(=O)C1C` (stereo unspecified) as the molecule, how does the THP-1 cell loss read?
Its THP-1 cell loss is 56.5 ± 6.2%.

For `COc1cc2ncnc(Nc3ccc(Oc4ccccc4)cc3)c2cc1OC`, which THP-1 cell loss is on record?
The THP-1 cell loss was 0%.

`O=c1[nH]nc(Sc2ncc([N+](=O)[O-])s2)n1-c1ccc2c(c1)OCCO2` was tested. Which THP-1 cell loss did it give?
Its THP-1 cell loss is 31.1 ± 44%.

With `O=C1NCc2c1c1c3ccccc3[nH]c1c1[nH]c3ccccc3c21` as the molecule, how does the THP-1 cell loss read?
Its THP-1 cell loss is 35.8 ± 3.5%.

How did the THP-1 cell loss turn out when `CN1CCC(Nc2ncc3ncnc(Nc4ccc(F)c(Cl)c4)c3n2)CC1` [BIBX 1382 dihydrochloride] was run?
The THP-1 cell loss was 17.8 ± 14%.

Which THP-1 cell loss does the source give for `O=C(Nc1cc(Cl)cc2c1[nH]c1cnccc12)c1cccnc1` [PS1145 dihydrochloride] here?
Its THP-1 cell loss is 48.1 ± 24%.

`Cc1cn(-c2cc(NC(=O)c3ccc(C)c(Nc4nccc(-c5cccnc5)n4)c3)cc(C(F)(F)F)c2)cn1` [Nilotinib] was tested. Which THP-1 cell loss did it give?
Its THP-1 cell loss is 75.3 ± 35%.

How did the THP-1 cell loss turn out when `COC(=O)Nc1ccc(-c2nc(N3CCOCC3)c3cnn(C4CCN(C(=O)OC)CC4)c3n2)cc1` was run?
The THP-1 cell loss was 35.6 ± 0.38%.

With `C#Cc1cccc(Nc2ncnc3cc(OCCOC)c(OCCOC)cc23)c1` [Erlotinib HCl] as the molecule, how does the THP-1 cell loss read?
Its THP-1 cell loss is 5.26 ± 7.4%.

With `CC(=O)c1c(C)c2cnc(Nc3ccc(N4CCNCC4)cn3)nc2n(C2CCCC2)c1=O` as the molecule, how does the THP-1 cell loss read?
The THP-1 cell loss was 30.5 ± 8.2%.

For `Cc1cc(Nc2nc(N[C@@H](C)c3ccc(F)cc3)c(C#N)cc2F)n[nH]1`, which THP-1 cell loss is on record?
The THP-1 cell loss was 39 ± 9.1%.

How did the THP-1 cell loss turn out when `O=C(NOC[C@H](O)CO)c1ccc(F)c(F)c1Nc1ccc(I)cc1F` was run?
The THP-1 cell loss was 100%.

For `O=S(=O)(NCCNC/C=C/c1ccc(Br)cc1)c1cccc2cnccc12` [H 89 dihydrochloride], which THP-1 cell loss is on record?
The THP-1 cell loss was 10 ± 2.1%.

How did the THP-1 cell loss turn out when `N#C/C(=C\c1ccc(O)c(O)c1)C(=O)Nc1ccccc1` was run?
Its THP-1 cell loss is 9.72 ± 2.5%.

With `Oc1c2ccccc2c2c3c(cccc13)N=N2` as the molecule, how does the THP-1 cell loss read?
The THP-1 cell loss was 19.8 ± 16%.

For `CN1CCC(CNc2ccc3ncc(-c4cccc(OC(F)(F)F)c4)n3n2)CC1`, which THP-1 cell loss is on record?
Its THP-1 cell loss is 55.8 ± 30%.

Which THP-1 cell loss does the source give for `O=c1cc(N2CCOCC2)oc2c1ccc1ccccc12` here?
Its THP-1 cell loss is 24.4 ± 6.4%.

`COc1cc2/c(=N/c3ccc(Br)cc3F)nc[nH]c2cc1OCC1CCN(C)CC1` [Vandetanib] was tested. Which THP-1 cell loss did it give?
Its THP-1 cell loss is 40.7 ± 6.5%.

Which THP-1 cell loss does the source give for `CCCOc1ccc(/C=C2/SC(=O)NC2=O)cc1` [PIM1/2 Kinase Inhibitor VI] here?
The THP-1 cell loss was 4.36 ± 6.2%.

Which THP-1 cell loss does the source give for `COc1ccc(S(=O)(=O)N(C(C)=O)c2ccccc2/C=C/c2cc[n+]([O-])cc2)cc1` here?
Its THP-1 cell loss is 51.3 ± 4.4%.

For `Cc1ccc2c(=O)c3ccccc3n(CCCN)c2c1C`, which THP-1 cell loss is on record?
Its THP-1 cell loss is 100%.

Which THP-1 cell loss does the source give for `CS(=O)(=O)N1CCN(Cc2cc3nc(-c4cccc5[nH]ncc45)nc(N4CCOCC4)c3s2)CC1` [GDC-0941 bismesylate] here?
The THP-1 cell loss was 38 ± 2.2%.

`Cc1ccc([N+](=O)[O-])cc1S(=O)(=O)N(C)/N=C/c1cnc2ccc(Br)cn12` [PIK-75 hydrochloride] was tested. Which THP-1 cell loss did it give?
The THP-1 cell loss was 100%.

`CC(C)[C@H](CO)Nc1nc(Nc2ccc(C(=O)O)c(Cl)c2)c2ncn(C(C)C)c2n1` [Purvalanol B] was tested. Which THP-1 cell loss did it give?
The THP-1 cell loss was 1.78 ± 2.5%.

With `CC#CC(=O)Nc1ccc2ncnc(Nc3cccc(Br)c3)c2c1` as the molecule, how does the THP-1 cell loss read?
The THP-1 cell loss was 89.6 ± 15%.

For `CC(C)n1nc(-c2cc3cc(O)ccc3[nH]2)c2c(N)ncnc21`, which THP-1 cell loss is on record?
The THP-1 cell loss was 92.9 ± 10%.

`Cc1[nH]c(/C=C2\C(=O)Nc3ccccc32)c(C)c1CCC(=O)O` was tested. Which THP-1 cell loss did it give?
The THP-1 cell loss was 5 ± 7.1%.

What follows are molecules tested on THP-1 macrophages infected with Mycobacterium tuberculosis H37Rv (assay: intracellular M.tb growth inhibition relative to DMSO (0) and 4 uM bedaquiline (100); higher = stronger inhibition of intracellular bacterial growth). Settings: 10 µM; 4 days.
Experimental: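 OICR kinase inhibitor library screened in duplicate at 10 uM against THP-1 macrophages (PMA-differentiated) infected with M. tuberculosis H37Rv-pTEC27 (tdTomato RFP), 4 days at 37 C. Rows with complete host cell loss (placeholder inhibition 0, cell loss 100) were removed.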

How did the “intracellular M.tb growth inhibition” value turn out when `Cn1cc(C2=C(c3ccc(Cl)cc3Cl)C(=O)NC2=O)c2ccccc21` was run?
The value was -108 ± 200%.

For `O=C(CO)N1CCC(c2n[nH]c(-c3ccc(Cl)cc3)c2-c2ccncn2)CC1`, which “intracellular M.tb growth inhibition” value is on record?
Its value is -135 ± 140%.

How did the “intracellular M.tb growth inhibition” value turn out when `COc1cc(Nc2c(C#N)cnc3cc(OCCCN4CCN(C)CC4)c(OC)cc23)c(Cl)cc1Cl` [Bosutinib] was run?
Its value is 109 ± 1.8%.

How did the “intracellular M.tb growth inhibition” value turn out when `O=C1NC(=O)/C(=C/c2ccc3c(c2)OC(F)(F)O3)S1` was run?
The value was 42.5 ± 35%.

With `CCN(CC)CCCCNc1ncc2cc(-c3cc(OC)cc(OC)c3)c(NC(=O)NC(C)(C)C)nc2n1` as the molecule, how does the “intracellular M.tb growth inhibition” value read?
The value was 34.4 ± 29%.

Which “intracellular M.tb growth inhibition” value does the source give for `Cc1cc(C=C2C(=O)C=CC2=O)cc(C)c1O` here?
The value was -63.7 ± 80%.

`Cc1ccc(NC(=O)c2cccc(N(C)C)c2)cc1NC(=O)c1ccc(O)cc1` was tested. Which “intracellular M.tb growth inhibition” value did it give?
Its value is 36 ± 37%.

Which “intracellular M.tb growth inhibition” value does the source give for `CC(C)CCN1c2nc(Nc3cc(F)c(O)c(F)c3)ncc2N(C)C(=O)C1C` (stereo unspecified) here?
Its value is -228 ± 190%.

With `COc1cc2ncnc(Nc3ccc(Oc4ccccc4)cc3)c2cc1OC` as the molecule, how does the “intracellular M.tb growth inhibition” value read?
Its value is 41.9 ± 47%.

For `O=c1[nH]nc(Sc2ncc([N+](=O)[O-])s2)n1-c1ccc2c(c1)OCCO2`, which “intracellular M.tb growth inhibition” value is on record?
The value was -22.3 ± 6%.

How did the “intracellular M.tb growth inhibition” value turn out when `CN1CCC(Nc2ncc3ncnc(Nc4ccc(F)c(Cl)c4)c3n2)CC1` [BIBX 1382 dihydrochloride] was run?
Its value is 64.2 ± 13%.

Which “intracellular M.tb growth inhibition” value does the source give for `O=C(Nc1cc(Cl)cc2c1[nH]c1cnccc12)c1cccnc1` [PS1145 dihydrochloride] here?
The value was -10.6 ± 33%.

Which “intracellular M.tb growth inhibition” value does the source give for `COC(=O)Nc1ccc(-c2nc(N3CCOCC3)c3cnn(C4CCN(C(=O)OC)CC4)c3n2)cc1` here?
Its value is -222 ± 330%.

With `C#Cc1cccc(Nc2ncnc3cc(OCCOC)c(OCCOC)cc23)c1` [Erlotinib HCl] as the molecule, how does the “intracellular M.tb growth inhibition” value read?
The value was -17.4 ± 52%.

`CC(=O)c1c(C)c2cnc(Nc3ccc(N4CCNCC4)cn3)nc2n(C2CCCC2)c1=O` was tested. Which “intracellular M.tb growth inhibition” value did it give?
The value was -126 ± 210%.

How did the “intracellular M.tb growth inhibition” value turn out when `Cc1cc(Nc2nc(N[C@@H](C)c3ccc(F)cc3)c(C#N)cc2F)n[nH]1` was run?
Its value is -124 ± 150%.

With `O=S(=O)(NCCNC/C=C/c1ccc(Br)cc1)c1cccc2cnccc12` [H 89 dihydrochloride] as the molecule, how does the “intracellular M.tb growth inhibition” value read?
The value was 70.3 ± 6.1%.

With `N#C/C(=C\c1ccc(O)c(O)c1)C(=O)Nc1ccccc1` as the molecule, how does the “intracellular M.tb growth inhibition” value read?
The value was -35.4 ± 5.2%.

With `Oc1c2ccccc2c2c3c(cccc13)N=N2` as the molecule, how does the “intracellular M.tb growth inhibition” value read?
Its value is 12.9 ± 20%.

How did the “intracellular M.tb growth inhibition” value turn out when `COc1cc2/c(=N/c3ccc(Br)cc3F)nc[nH]c2cc1OCC1CCN(C)CC1` [Vandetanib] was run?
The value was 64.1 ± 6.5%.

`CCCOc1ccc(/C=C2/SC(=O)NC2=O)cc1` [PIM1/2 Kinase Inhibitor VI] was tested. Which “intracellular M.tb growth inhibition” value did it give?
Its value is 24.9 ± 13%.

For `COc1ccc(S(=O)(=O)N(C(C)=O)c2ccccc2/C=C/c2cc[n+]([O-])cc2)cc1`, which “intracellular M.tb growth inhibition” value is on record?
Its value is -316 ± 310%.

How did the “intracellular M.tb growth inhibition” value turn out when `CS(=O)(=O)N1CCN(Cc2cc3nc(-c4cccc5[nH]ncc45)nc(N4CCOCC4)c3s2)CC1` [GDC-0941 bismesylate] was run?
Its value is 56 ± 26%.

How did the “intracellular M.tb growth inhibition” value turn out when `CC(C)[C@H](CO)Nc1nc(Nc2ccc(C(=O)O)c(Cl)c2)c2ncn(C(C)C)c2n1` [Purvalanol B] was run?
The value was 2.54 ± 10%.

For `CC#CC(=O)Nc1ccc2ncnc(Nc3cccc(Br)c3)c2c1`, which “intracellular M.tb growth inhibition” value is on record?
Its value is 3.12 ± 4.4%.

How did the “intracellular M.tb growth inhibition” value turn out when `Cc1[nH]c(/C=C2\C(=O)Nc3ccccc32)c(C)c1CCC(=O)O` was run?
Its value is 6.44 ± 30%.
